Cruzain Triton: cruzain (T. cruzi) inhibition with detergent | purified cruzain, Z-FR-AMC fluorescence, 0.01% Triton | Potency, µM, without a hit: max response, negative = inhibition, actives largely listed as inhibitors | hit rate 0.43% among 200,000;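 also: plate controls were neutral wells for no effect and buffer without enzyme for full effect; nearly all actives have a fitted effect of over 40% in size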
Target sequence (P25779 123-467 limits assumed): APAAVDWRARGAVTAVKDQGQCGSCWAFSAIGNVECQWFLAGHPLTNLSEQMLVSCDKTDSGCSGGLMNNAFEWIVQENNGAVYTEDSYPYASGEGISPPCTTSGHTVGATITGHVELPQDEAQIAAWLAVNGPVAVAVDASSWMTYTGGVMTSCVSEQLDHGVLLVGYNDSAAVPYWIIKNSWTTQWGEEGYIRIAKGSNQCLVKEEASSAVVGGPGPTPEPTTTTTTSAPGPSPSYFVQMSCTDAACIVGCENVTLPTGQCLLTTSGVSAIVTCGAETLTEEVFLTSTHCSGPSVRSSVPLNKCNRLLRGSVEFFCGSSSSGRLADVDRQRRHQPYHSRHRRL
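Purified cruzain (1.5 nM final) was preincubated with compounds for 15 min at room temperature in 100 mM sodium acetate pH 5.5, 5 mM DTT, 0.01% Triton X-100. Reaction started with 2 uM Z-FR-AMC; AMC fluorescence change over 60 s gave activity.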
Giardia FBPA inh: inhibitors of Giardia lamblia fructose-1,6-bisphosphate aldolase. Potency, µM (highest dose often 59.6 µM), without a hit: at the top dose activity, negative = inhibition, hits mostly inhibitors. hit rate 0.71% among 290,000. purified Giardia FBPA. A8B2U2. AID 2451; also: nearly all actives have a fitted effect of over 55% in size
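Giardia FBPA (40 nM reagent) was preincubated 10 min at RT with compound (up to 57.5 uM final), then substrate plus GAPDH/TPI/NAD/arsenate coupling system with diaphorase/resazurin was added; resorufin fluorescence (525/598 nm) was read after 20 min.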
Cruzain inh noDet: cruzain (T. cruzi) inhibition without detergent | P25779 | purified cruzain, Z-FR-AMC fluorescence, no detergent | Potency, µM, for the others: max response, negative = inhibition, most hits filed as inhibitors | hit rate 2.3% among 200,000 | AID 1476;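 also: plate controls were enzyme without inhibitor for no effect and buffer without enzyme for full effect; nearly all actives have a fitted effect of over 40% in size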
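Detergent-free condition (0.00005% Triton X-100) in acetate buffer pH 5.5 with DTT. 1.5 nM enzyme and compound were pre-mixed 15 min, then 2 uM Z-FR-AMC substrate added; reaction progress from fluorescence change between first and third reads (60 s).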
An asterisk follows results filed as active; ? = inconclusive; nt = not tested or not shown; [ ] = another dose, or the depositor's remark. This excerpt belongs to a sample that is enriched for hits. Calls follow the shape of the dose curve; as a rule, active = well fitted curve in the direction sought with a large enough effect; inconclusive = small, poorly fitted or top-dose-only effect, or another doubt; inactive = no such curve, though single readings can be large; an effect the other way counts as inactive or inconclusive. Unless noted, % is scaled to controls: 0 for no effect and ±100 for the full control effect; potency is read from the fitted curve at half-maximal effect.

SMILES | Cruzain Triton | Giardia FBPA inh | Cruzain inh noDet
c1ccc(CO[C@H]2NCCN2Cc2ccccc2)cc1 | 3.2% | nt | -3.5%
CCCOc1ccc(C2c3c(-c4ccccc4O)n[nH]c3C(=O)N2CCc2ccccc2)cc1OCC (stereo not given) | -2.4% | nt | 12.6µM*
CCOc1cccc2sc(N(Cc3cccnc3)C(=O)C3CCCCC3)nc12 | -5.4% | nt | ?
COc1cc(-c2nc(S(=O)(=O)c3ccc(Cl)cc3)c(N3CCOCC3)o2)cc(OC)c1OC | 1.7% | 1.3% | ?
O=C(NC(=S)Nc1ccc(S(=O)(=O)Nc2nccs2)cc1)c1ccc(Br)o1 | nt | -20.0% | nt
COc1cccc(NC(=O)CSc2nnc(COc3ccc4c(c3)CCCC4)o2)c1 | -1.3% | -6.0% | 13.7%
CCN(CC)Cc1c(O)ccc2c(=O)c(-c3ccccc3Cl)coc12 | nt | -7.8% | nt
Cc1ccc2c(c1)c(N=NC(N)=S)c(O)n2Cc1ccccc1 | ? | -9.8% | 2.51µM*
Cc1ccc(CNc2ccc(-c3nc(C(C)C)no3)cc2[N+](=O)[O-])cc1 | -3.3% | nt | 13.9%
CCOc1ccccc1CNC(=O)c1ccc2nc(N3CCC(C)CC3)sc2c1 | -0.2% | nt | 9.6%
O=C(NC(=S)Nc1ccc(S(=O)(=O)N2CCCCC2)cc1)c1cccs1 | -7.9% | ? | -6.0%
Nc1cccc(-c2cn3ccsc3n2)c1 | -1.7% | nt | 10.5%
COc1ccc(NC(=O)c2ccco2)cc1N | 3.8% | 39.8µM* | -2.3%
Cc1[nH]nc(-c2ccc(OCc3cnn(-c4ccccc4)c3)cc2O)c1Oc1ccccc1F | 1.9% | 3.7% | 20µM*
O=C1CS(=O)(=O)C2(C(=O)Nc3ccccc32)N1c1cccc(Cl)c1 (stereo not given) | -3.2% | nt | -24.8%
Cc1ccc(OCC(=O)Nc2cccc(C(=O)OCc3cc(=O)n4nc(C)sc4n3)c2)cc1 | 0.7% | nt | -8.6%
CCOC(=O)/C(=C\C=C\c1ccccc1)NC(=O)c1ccccc1 | -24.8% | -1.7% | -19.4%
O=C(Cc1ccc(Cl)cc1)NCC(c1cccs1)S(=O)(=O)c1ccccc1 (stereo not given) | -5.8% | nt | -8.9%
S=C1SCN(C2CCCCCCCCCCC2)CN1C1CCCCCCCCCCC1 | -4.4% | nt | 5.9%
CCOC(=O)c1c(C)[nH]c(C(=O)COC(=O)CNC(=O)C2CCCCC2)c1C | ? | 0.6% | 7.94µM*
Cc1cccc(C)c1NC(=O)c1nc(S(C)(=O)=O)ncc1N(Cc1ccc(F)cc1)Cc1ccco1 | -4.7% | nt | -5.7%
CCOc1cc(C2CC(=O)Nc3c2c(=O)nc(SCc2cccc(Cl)c2)n3C)ccc1O (stereo not given) | -1.7% | nt | 4.4%
CCOC(=O)c1sc(N(Cc2ccccc2)C(=O)COC(=O)c2ccc(O)cc2)nc1C | -4.5% | -9.4% | 15.8µM*
COc1ccc(OC)c(NC(=O)c2c(N3CCCC3=O)c3cc(OC)ccc3n2C)c1 | -8.6% | nt | ?
CC1=N/C(=C\c2ccc([N+](=O)[O-])cc2)C(=O)N1c1ccc(Cl)cc1 | 0.8% | -2.7% | 15.8µM*
SMILES | Cruzain Triton | Giardia FBPA inh | Cruzain inh noDet
COc1ccc(OCC(=O)Nc2ccc(S(=O)(=O)N(C)c3ccccc3)cc2)cc1 | nt | 5.9% | nt
Cc1ccc(S(=O)(=O)COCCN2CCN(S(=O)(=O)c3ccc(C)cc3)CCC2=O)cc1 | 1.6% | -7.9% | -10.6%
CC1=C(C(=O)Nc2ccccn2)C(c2ccc(Cl)cc2)NC(=S)N1 (stereo not given) | nt | 2.7% | nt
O=C1OC2(CCCCC2)OC(=O)C1=CNc1ccc2c(c1)OCO2 | -9.3% | -10.2% | 0.0%
O=C(O)c1cccc(CSc2nc(-c3ccc(Cl)cc3)cc(C(F)(F)F)n2)c1 | 28.2µM* | 12.2%[12.9 µM] | -28.4%
CCCCNC(=O)CC1C(=O)N(Cc2ccccc2)C(C)c2nc3ccccc3n21 (stereo not given) | -22.8% | 11.0% | 12.6µM*
COc1ccccc1CNC(=O)C(=O)NCC(c1cccs1)S(=O)(=O)c1ccc(F)cc1 (stereo not given) | -2.9% | nt | 0.1%
COc1ccc(-c2nc3ccccc3o2)cc1NC(=O)c1ccc(N2CCC(C)CC2)c([N+](=O)[O-])c1 | 0.6% | nt | -10.4%
CCS(=O)(=O)N1Cc2ccccc2CC1C(=O)Nc1nc(C)cs1 (stereo not given) | nt | -3.3% | nt
CCc1ccc(OCc2nnc(SCC(=O)Nc3cccc(C(=O)N4CCOCC4)c3)o2)cc1 | -3.1% | 5.2% | ?
N#Cc1ccccc1NCc1ccccc1 | -0.4% | -1.2% | 2.8%
CCOC(=O)c1c(Nc2ccc(OC)cc2)nnc(-c2ccccc2)c1-c1ccccc1 | -3.5% | nt | -14.1%

Bioassay records: PubChem, National Center for Advancing Translational Sciences (NCATS)
